From PubChem BioAssay
TLR4-MyD88 BLA = blocks binding of human TLR4 to MyD88. O00206+Q99836. inhibition, % at 8.4 µM. actives 0.18% (n = 200,000). HeLa CL3-4 TLR4/MyD88 BLA complementation, FRET ratio; in the data active = inhibition above about 25%;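 also: 0% = vehicle and 100% = reference inhibitor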
NOD2-RIPK2 inh = blocks binding of human NOD2 to RIPK2 | O43353 | CHO BLA complementation NOD2-RIPK2, CCF4 ratio | inhibition, % at 4.98 µM | actives 0.38% (n = 360,000); in the data active = inhibition above about 21%;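 also: 0% = vehicle only and 100% = reference blocker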
TLR9-MyD88 block = inhibitors of human TLR9-MyD88 binding; Q9NR96+Q99836; inhibition, % at 4.98 µM; AID 504734; CHO BLA complementation TLR9-MyD88, CCF4 FRET ratio; actives 0.21% (n = 340,000);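 active = inhibition above the mean over all tested compounds plus 3 SD, cut at about 21% in these data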;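 also: 0% = DMSO only wells and 100% = clavulanate BLA inhibitor control wells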
Target sequence (Q99836 whole entry, looked up): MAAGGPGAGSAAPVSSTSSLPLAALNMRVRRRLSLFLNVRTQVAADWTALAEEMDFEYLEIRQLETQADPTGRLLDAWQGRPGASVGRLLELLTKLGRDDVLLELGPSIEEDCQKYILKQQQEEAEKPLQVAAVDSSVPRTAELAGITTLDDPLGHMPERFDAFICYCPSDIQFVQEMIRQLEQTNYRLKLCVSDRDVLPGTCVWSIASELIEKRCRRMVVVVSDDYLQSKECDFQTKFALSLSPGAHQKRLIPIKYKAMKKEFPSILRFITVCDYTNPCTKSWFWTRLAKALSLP
Target sequence (Q9NR96 whole entry, looked up): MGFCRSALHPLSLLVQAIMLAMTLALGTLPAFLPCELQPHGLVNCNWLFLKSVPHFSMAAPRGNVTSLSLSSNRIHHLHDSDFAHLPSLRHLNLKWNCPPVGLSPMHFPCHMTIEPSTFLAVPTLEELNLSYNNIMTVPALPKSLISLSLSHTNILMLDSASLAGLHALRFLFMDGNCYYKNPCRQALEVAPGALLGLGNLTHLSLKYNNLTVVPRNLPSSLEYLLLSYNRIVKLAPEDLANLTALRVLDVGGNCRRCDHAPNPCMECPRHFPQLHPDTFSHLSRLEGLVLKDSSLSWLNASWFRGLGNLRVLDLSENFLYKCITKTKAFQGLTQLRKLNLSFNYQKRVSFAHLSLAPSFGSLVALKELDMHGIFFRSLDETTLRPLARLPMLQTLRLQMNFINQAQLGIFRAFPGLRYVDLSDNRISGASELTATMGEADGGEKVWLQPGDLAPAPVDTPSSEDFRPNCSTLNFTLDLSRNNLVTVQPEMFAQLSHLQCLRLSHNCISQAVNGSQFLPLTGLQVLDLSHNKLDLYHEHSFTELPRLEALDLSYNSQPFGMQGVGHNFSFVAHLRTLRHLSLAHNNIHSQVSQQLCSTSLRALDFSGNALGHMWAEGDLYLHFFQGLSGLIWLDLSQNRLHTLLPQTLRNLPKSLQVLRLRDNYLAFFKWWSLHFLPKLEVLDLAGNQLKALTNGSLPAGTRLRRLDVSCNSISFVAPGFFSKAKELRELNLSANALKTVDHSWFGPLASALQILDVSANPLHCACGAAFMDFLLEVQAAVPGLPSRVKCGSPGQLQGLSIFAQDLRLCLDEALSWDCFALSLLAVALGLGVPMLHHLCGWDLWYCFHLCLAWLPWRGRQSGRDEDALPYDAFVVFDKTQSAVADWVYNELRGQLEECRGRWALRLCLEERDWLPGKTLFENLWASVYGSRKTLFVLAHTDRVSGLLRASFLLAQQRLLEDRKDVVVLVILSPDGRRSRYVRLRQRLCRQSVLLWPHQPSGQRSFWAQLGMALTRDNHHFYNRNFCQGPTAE
HSF1 inh = HSF1 inhibition | NIH3T3-HGL HSE-luciferase, MG132-induced, luminescence 8 h; active compounds read low | AID 2098 | activity change, negative = inhibition, % at 7.5 µM (by protocol) | actives 0.77% (n = 300,000);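 active = more than half of replicate wells show activity change below -50%, luminescence cut by over half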;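 also: luciferase reports HSF-1 transcriptional activity via heat shock element; 0% = median of DMSO wells and -100% = zero luminescence signal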
HSF1 activator = increases HSF-1 driven luciferase reporter signal. NIH3T3-HGL HSF-1 luciferase reporter, MG132, 8 h; 100% = twice DMSO control signal. activation, % at 9 µM. actives 1.7% (n = 300,000). AID 504408;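 active = mean replicate activation of at least 50% with a set share of replicates each reaching 50%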;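 also: 0% = median of the neutral control wells and 100% = twice that signal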
NOD2 RIPK2 conf = confirmation of human NOD2-RIPK2 interaction inhibitors; inhibition, % at 4.98 µM; actives 70% (n = 1,200); shares compounds with NOD2-RIPK2 inh; CHO cells, NOD2-RIPK2 BLA complementation, CCF4 FRET;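 active = mean inhibition across replicates above a set limit taken from the earlier primary screen, cut at about 21% in these data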;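 also: 0% = DMSO-only wells and the high end = clavulanate BLA-blocked wells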
NOD2 BLA counter = hits BLA reporter in NOD2-RIPK2 inhibitor counterscreen. inhibition, % at 4.98 µM. AID 624371. shares compounds with NOD2-RIPK2 inh. actives 57% (n = 1,200). CHO BLA reporter, CCF4 FRET ratio;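 active = mean inhibition above the low-control mean inhibition plus three low-control SD, cut at about 11% in these data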;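 also: 0% = DMSO only wells and 100% = clavulanate high control wells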
Starred values were filed as active, the others as inactive. Most compounds without a hit are left out; they make up all but 2.4% or so of the library.

Results for CCC(=O)N1C(C(=O)O)CSC1c1ccc(OC)cc1 (centres undefined) ?
TLR4-MyD88 BLA: 1; NOD2-RIPK2 inh: -5; TLR9-MyD88 block: 8; HSF1 inh: -5; HSF1 activator: -10

Results for CC(C)(C)CC(C)(C)NC(=S)Nc1ccc2nc(-c3ccccn3)c(-c3ccccn3)nc2c1 ?
TLR4-MyD88 BLA: 19; NOD2-RIPK2 inh: 32*; TLR9-MyD88 block: 8; HSF1 inh: 14; HSF1 activator: 23; NOD2 RIPK2 conf: 9; NOD2 BLA counter: 8

Results for CN(CC(=O)Nc1ccc(Cl)cc1)C(=O)c1ccc(S(=O)(=O)Nc2ccccc2)cc1 ?
NOD2-RIPK2 inh: 1; TLR9-MyD88 block: 0; HSF1 inh: -2; HSF1 activator: -4

How did CCC(C)(C)n1nnnc1C(C(C)C)N(Cc1ccco1)Cc1cc2cc3c(cc2[nH]c1=O)OCO3 (centres undefined) do in these assays?
TLR4-MyD88 BLA: 10; NOD2-RIPK2 inh: 44*; TLR9-MyD88 block: 15; HSF1 inh: 5; HSF1 activator: 10; NOD2 RIPK2 conf: 5; NOD2 BLA counter: -2

How did CC(C)(C)NCC(=Cc1ccccc1)C(=O)c1ccccc1 do in these assays?
NOD2-RIPK2 inh: 27*; TLR9-MyD88 block: -2; NOD2 RIPK2 conf: 24*; NOD2 BLA counter: 3

How did CC(=O)c1nn(-c2cccc(Br)c2)cc1C(=O)c1ccccc1 do in these assays?
TLR4-MyD88 BLA: 8; NOD2-RIPK2 inh: 9; TLR9-MyD88 block: -8; HSF1 inh: -6; HSF1 activator: 12

What do the screens show for `Cc1nn(CCCC(=O)NCc2ccc(F)cc2)c(=O)c2nccn12`?
NOD2-RIPK2 inh: -8; TLR9-MyD88 block: -5; HSF1 inh: -7; HSF1 activator: 4

Results for CCn1c(NCc2cc(Cl)ccc2O)nc2ccccc21 ?
NOD2-RIPK2 inh: 46*; TLR9-MyD88 block: -5; HSF1 inh: 1; HSF1 activator: -20; NOD2 RIPK2 conf: -1; NOD2 BLA counter: -1

What do the screens show for `O=P(CCCCCCCCCP(=O)(c1ccccc1)c1ccccc1)(c1ccccc1)c1ccccc1`?
TLR4-MyD88 BLA: 0; NOD2-RIPK2 inh: 22*; TLR9-MyD88 block: 3; HSF1 inh: -4; HSF1 activator: 17; NOD2 RIPK2 conf: 16; NOD2 BLA counter: 3

Results for O=CNc1ccc2c3c(cccc13)-c1ccccc1-2 ?
NOD2-RIPK2 inh: 29*; TLR9-MyD88 block: 1; NOD2 RIPK2 conf: 24*; NOD2 BLA counter: 38*

How did Nc1ccc2nc3c(=O)n(CCc4ccccc4)c(=O)[nH]c3nc2c1 do in these assays?
NOD2-RIPK2 inh: 38*; HSF1 inh: 7; HSF1 activator: 20; NOD2 RIPK2 conf: 36*; NOD2 BLA counter: 35*

What do the screens show for `CN(C)c1ccc(C2CNC(c3ccc(Cl)c([N+](=O)[O-])c3)c3[nH]c4ccccc4c32)cc1` (centres undefined)?
NOD2-RIPK2 inh: 4; TLR9-MyD88 block: 1; HSF1 inh: 0; HSF1 activator: -13

How did O=C(Nc1ncc([N+](=O)[O-])s1)c1cccs1 do in these assays?
NOD2-RIPK2 inh: -14; TLR9-MyD88 block: 3; HSF1 inh: 13; HSF1 activator: 17

Results for CCOc1ccccc1NC(=O)NCCN1CCCCC1 ?
NOD2-RIPK2 inh: 5; TLR9-MyD88 block: 4; HSF1 inh: 1; HSF1 activator: 6

What do the screens show for `COc1ccccc1CN(C)C(=O)c1ccc(COc2ccccc2)cc1`?
NOD2-RIPK2 inh: 0; TLR9-MyD88 block: -16; HSF1 inh: -4; HSF1 activator: 27

Results for CCCc1[nH]nc2c1C(c1cccc(OC)c1)C(C#N)=C(N)O2 (centres undefined) ?
TLR4-MyD88 BLA: 2; NOD2-RIPK2 inh: -10; TLR9-MyD88 block: -6; HSF1 inh: -7; HSF1 activator: 7

Results for O=C1C=C(c2c(O)ccc3ccccc23)c2ccccc2C1=O ?
NOD2-RIPK2 inh: 21*; TLR9-MyD88 block: -5; NOD2 RIPK2 conf: 15; NOD2 BLA counter: -11

Results for COc1cc(OC)cc(C(=O)NNC(=O)c2ccccn2)c1 ?
TLR4-MyD88 BLA: 4; NOD2-RIPK2 inh: -3; TLR9-MyD88 block: -1; HSF1 inh: -10; HSF1 activator: -12

Results for CCc1ccc2c(c1)C1(NN=C(c3ccc(C)cc3)S1)C(=O)N2 (centres undefined) ?
TLR4-MyD88 BLA: 12; NOD2-RIPK2 inh: 25*; TLR9-MyD88 block: 19; HSF1 inh: -15; HSF1 activator: -16; NOD2 RIPK2 conf: 5; NOD2 BLA counter: 7

What do the screens show for `Cc1cc(NC(=O)CCCS(=O)(=O)c2nc(-c3cccs3)cc(C(F)(F)F)n2)no1`?
TLR4-MyD88 BLA: 23; NOD2-RIPK2 inh: 68*; TLR9-MyD88 block: 20; HSF1 inh: 159; HSF1 activator: 205*; NOD2 RIPK2 conf: 43*; NOD2 BLA counter: 15*

How did COc1ccc(-c2cc(C(=O)N3CCOCC3)no2)cc1 do in these assays?
NOD2-RIPK2 inh: 2; TLR9-MyD88 block: 5; HSF1 inh: -4; HSF1 activator: 10

What do the screens show for `N#CC1=C(N)Oc2cc(O)c(Cl)cc2C1c1cccnc1` (centres undefined)?
NOD2-RIPK2 inh: 31*; TLR9-MyD88 block: 9; HSF1 inh: 1; HSF1 activator: -19; NOD2 RIPK2 conf: -1; NOD2 BLA counter: 4

How did COc1ccc(OC)c(C2C(C(=O)c3ccco3)=C(O)C(=O)N2CC2CCCO2)c1 (centres undefined) do in these assays?
NOD2-RIPK2 inh: 21*; TLR9-MyD88 block: 7; HSF1 inh: -4; HSF1 activator: -1; NOD2 RIPK2 conf: 1; NOD2 BLA counter: 0

How did COc1ccc(N=C2S/C(=C\c3ccc(Cl)c([N+](=O)[O-])c3)C(=O)N2CCN(C)C)cc1 do in these assays?
NOD2-RIPK2 inh: 44*; TLR9-MyD88 block: 11; HSF1 inh: 73; HSF1 activator: 95*; NOD2 RIPK2 conf: 88*; NOD2 BLA counter: -4

How did CC(=O)Nc1ccc2sn(-c3ccccc3)c(=O)c2c1 do in these assays?
NOD2-RIPK2 inh: 30*; TLR9-MyD88 block: 5; NOD2 RIPK2 conf: 22*; NOD2 BLA counter: -4

What do the screens show for `CCCCOc1ccc(C2/C(=C(/O)c3ccc4c(c3)CC(C)O4)C(=O)C(=O)N2CCCN2CCOCC2)cc1OC` (centres undefined)?
NOD2-RIPK2 inh: -3; TLR9-MyD88 block: -6; HSF1 inh: 4; HSF1 activator: -3

How did NC(=O)c1ccc2c(=O)c(O)c(-c3cc(Cl)c(N)c(Cl)c3)[nH]c2c1 do in these assays?
NOD2-RIPK2 inh: 38*; TLR9-MyD88 block: 14; HSF1 inh: 0; HSF1 activator: 7; NOD2 RIPK2 conf: 30*; NOD2 BLA counter: 29*

How did CCCCNc1c(-c2ccc(OC)c(Sc3ccc(OC)cc3)c2)nc2cnccn12 do in these assays?
NOD2-RIPK2 inh: 28*; TLR9-MyD88 block: 19; NOD2 RIPK2 conf: 33*; NOD2 BLA counter: 37*
